The results in this text go back to PubChem BioAssay AID893 (National Center for Advancing Translational Sciences (NCATS), 2007).

Among all 75,000 compounds or so, about 5,700 (7.6%) were called active. Where a call stands in place of a potency, no number is given. Another 7% or so got no clear call; they are omitted. Many of the other results were omitted from the sample, so actives are more common in it than they were. A number with no mark means an inactive call. The call rests on the fitted dose curve; in most records, active means well fitted inhibition curve with a large enough effect; inconclusive means small, poorly fitted or top-dose-only effect; inactive means no such curve, though single readings can be large or run the other way.
Potency means the concentration at half of the fitted maximal effect.

The target of this experiment is 3-hydroxyacyl-CoA dehydrogenase type-2 (Homo sapiens) (UniProt Q99714). The experiment is described as follows: qHTS Assay for Inhibitors of HSD17B4, hydroxysteroid (17-beta) dehydrogenase 4.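 Further: the protocol describes HADH2 (HSD17B10) and not the HSD17B4 of the title; nearly all actives have a fitted effect of over 70% in size.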 As to conditions: recombinant HSD17B10, NADH fluorescence kinetic; series mostly up to 57.1 µM. The gist of the method: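 Activity followed as NADH fluorescence increase (ex 360, em 450 nm) every 30 seconds for 4 min, using final 90 uM beta-hydroxybutyryl CoA and 1 mM NAD+. Recombinant His-tagged enzyme, 20 nM, pH 9.0 Tris buffer, 15 min compound preincubation.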
On to `CCN(CC)C(=O)CSc1nnc(-c2cccc(OC)c2)o1`, for which the Potency entry was “inactive”. As for `O=C(c1ccco1)N1CCC[C@@]2(CCN(c3ccccc3)C2)C1`, the Potency result was “inactive”. On the same count and under the same terms, to `CCOC(=O)c1cc(-c2nnc(-c3cc(OC)c(OC)c(OC)c3)o2)c(C)nc1C` belongs 31.6 µM (active); to `CCn1nnc(NC(=O)c2c(OC)cccc2OC)n1`, “inactive”; to `Cc1ccc(OCc2nc(C#N)c(N3CCCC3)o2)cc1`, “inactive”. Take `CC(=O)OCC(=O)[C@@]1(O)CCC2C3CCC4=CC(=O)CC[C@@]4(C)[C@]3(F)C(O)C[C@]21C` (stereo partly specified): the Potency result was “inactive”. Still for that read-out and setting: then `Cc1nc2ccccc2c2oc(C(=O)NCCCN3CCC(C)CC3)cc12`, with “inactive”; and `c1ccc2[nH]c(-c3nc4ccccc4[nH]3)nc2c1`, with 25.1 µM (active).

For `O=C1CN(C(=O)COC(=O)C2CC(=O)N(Cc3ccco3)C2)c2ccccc2N1` (stereo unspecified), the Potency entry was “inactive”.

With `O=C(CCn1c(=S)[nH]c2ccccc2c1=O)NCCCN1CCCC1=O`, the Potency entry is “inactive”. For `c1ccc2sc(SCCSc3nc4ccccc4s3)nc2c1`, the activity change, negative = inhibition was 2.8% [at 11.4 µM].

Take `COc1ccc(/C=C/NC(=O)c2ccc(OC)cc2)cc1`: the activity change, negative = inhibition is 7.09% [at 11.4 µM].

For the compound `Cn1c(-c2ccco2)nc2cc3ccccc3cc21`, the Potency is 25.1 µM (active). For `CC(C)OC(=O)CN1C(=O)c2ccccc2C1=O`, the Potency entry was “inactive”. On to `CN(C)CCCNC(=O)c1ccc2[nH]c3ccccc3c2c1`, for which the Potency was 20 µM (active). Take `Cn1cccc1C(=O)Nc1nccs1`: the Potency result is “inactive”. As to `Nc1nc2nc(Cl)[nH]c2c(=O)[nH]1`, the Potency result is “inactive”. Same read-out and setting: to `O=C(NCc1ccco1)c1nc(-c2ccccc2)n(-c2ccccc2)n1` belongs “inactive”; to `CCCc1nc2ccccc2c(=O)n1NC(=O)c1c(O)c2ccccc2[nH]c1=O`, “inactive”.

In the case of `O=C(COC(=O)c1ccc(Oc2ccccc2)cc1)Nc1nnc(-c2ccccc2)o1`, the Potency result is “inactive”. Regarding `CCN(CC)C(=O)c1sc(NC(=O)c2ccco2)c(C#N)c1C`, the Potency result was “inactive”. `CCOc1ccc(NC(=O)Nc2cc(C)ccc2OC)cc1`: the Potency entry was “inactive”.

As for `COc1ccc(Br)c2c1C[C@H](C(=O)O)CC2`, the activity change, negative = inhibition was 7.09% [at 11.4 µM]. In the case of `CC(C(=O)O)N1C(=O)c2cccc3cccc1c23` (stereo unspecified), the Potency result was “inactive”.

`O=C(CCN1C(=O)c2ccncc2C1=O)Nc1ccc2c(c1)OCCO2`: the Potency entry was “inactive”. Still for that read-out and setting: to `COc1ccc(-c2cc(C(F)(F)F)n3nc(C(=O)N4CCOCC4)c(Cl)c3n2)cc1` belongs “inactive”. On to `COCCCn1c2nc3ccccc3nc2c2c(=O)n(Cc3ccc(Cl)cc3)c(C)nc21`, for which the Potency is 2 µM (active). The same measure, in the same setting: then `CC(C)(C)[Si](OCC[C@@H]1C[C@@]1(C)[C@@H](NP(=O)(c1ccccc1)c1ccccc1)c1ccccc1)(c1ccccc1)c1ccccc1`, with “inactive”; and `Fc1ccc(-c2nnc3sc(-c4ccc5c(c4)OCO5)nn23)cc1`, with “inactive”; and `Cc1ccc2cc(C#N)c(SCC(=O)NCC3CCCO3)nc2c1C` (stereo unspecified), with “inactive”. Regarding `CCOC(=O)N1CCN(C(=O)c2cc3c(-c4ccc(Cl)cc4)nn(C)c3s2)CC1`, the Potency result was “inactive”.

On to `CCOC(=O)CSc1nnc(CNc2nc(-c3ccccc3)cs2)n1C`, for which the Potency entry was “inactive”. Turning to `CCN(CC)S(=O)(=O)N1CCC(C(=O)NC(C)CCc2ccccc2)CC1` (stereo unspecified), the Potency result was “inactive”. For the compound `COC(=O)c1ccc(N(CC(=O)NC2CCCC2)C(=O)CNC(=O)c2ccco2)cc1`, the Potency entry is “inactive”. `Cc1oc2nc(SCC(=O)NCc3cccnc3)nc(N)c2c1C`: the Potency entry was “inactive”. Still for that read-out and setting: then `COc1ccccc1CNc1ncnc2ccc(-c3ccc4c(c3)OCO4)cc12`, with 31.6 µM (active); and `C[N+](C)(CCCCCC[N+](C)(C)CCCN1C(=O)c2cccc3cccc(c23)C1=O)CCCN1C(=O)c2cccc3cccc(c23)C1=O`, with 25.1 µM (active); and `Cc1nnc(SCC(N)=O)n1CC1CCCO1` (stereo unspecified), with “inactive”. `CC(=O)Nc1ccc(N2CCOCC2)c(C(=O)Nc2cccc(C)c2)c1`: the Potency result was “inactive”. On the same count and under the same terms, to `Cc1nc2cnc(N3CCN(C)CC3)nc2n(C[C@H]2CCCO2)c1=O` belongs 31.6 µM (active); to `COC(=O)C1(C)C=CC2(CCCCC2)N1C(C)=O` (stereo unspecified), “inactive”.

Take `CN(c1nc2ccccc2n2c(-c3ccco3)nnc12)S(=O)(=O)c1ccccc1`: the Potency was 1 µM (active). On to `CCOc1ccc(C(=O)N(Cc2ccc(N(C)C)cc2)C2CCS(=O)(=O)C2)cc1` (stereo unspecified), for which the Potency entry is “inactive”. Same read-out and setting: then `COc1ccc(CCNC(=O)c2ccco2)cc1`, with “inactive”; and `Fc1ccccc1OCCSc1nc2ccccc2o1`, with “inactive”; and `CCc1ccc(NC(=O)CSc2nc3ccccc3c(=O)n2CCN2CCOCC2)cc1`, with “inactive”.

As for `COc1cccc2cc(C(=O)N(C)C)c(=O)oc12`, the Potency result was “inactive”. On to `COC(=O)[C@@]1(Cc2ccc(OC)cc2)[C@H]2c3cc(C(=O)N4CCCC4)n(Cc4ccc(OC(F)(F)F)cc4)c3C[C@H]2CN1C(=O)c1ccccc1`, for which the Potency result is “inactive”. On to `CCC(=O)Oc1cccc(C(=O)Nc2ccc(-c3nnc(-c4ccco4)o3)cc2)c1`, for which the Potency is 20 µM (active). For the compound `CN(C)c1ncc2nc(-c3ccc(F)cc3)c(=O)n(Cc3ccc(F)cc3)c2n1`, the Potency is 3.98 µM (active). `Cc1nc(C)c(C(=O)Nc2cccc(C)c2C)o1`: the Potency result was “inactive”.

Turning to `COc1ccc(OC)c(C(=O)CSc2nnc(-c3cccs3)o2)c1`, the Potency is 31.6 µM (active). As for `CSCCC(Nc1nc2ccccc2s1)C(=O)O` (stereo unspecified), the Potency result is “inactive”. Turning to `CC(C)c1ccc(OCC(O)Cn2cnc3ccccc32)cc1` (stereo unspecified), the Potency result is “inactive”. On to `Cc1ccc(Cc2cncc(O)c2)cc1S(=O)(=O)O`, for which the Potency result was “inactive”. On to `OCCN1CCN(CC/C=C2\c3ccccc3Sc3ccc(C(F)(F)F)cc32)CC1`, for which the Potency result was “inactive”. For `COCc1nc2ccccc2n1Cc1ccccc1Br`, the Potency result was “inactive”. As to `CCC(=NC1CC(C)(C)NC(C)(C)C1)C1=C(O)CC(C)(C)CC1=O`, the Potency result was “inactive”. Regarding `CC(C)[C@@H](OCc1ccccc1)[C@H](C)/C=N\OC[C@@H](C)[C@H](OCc1ccccc1)C(C)C`, the activity change, negative = inhibition was 2.53% [at 11.4 µM]. For the compound `CC(C)=CCC/C(C)=C/CO/N=C1/C[C@@H](O)[C@@H](O)[C@@H]2[C@@H]3C(=O)N(C(C)(C)C)C(=O)[C@H]3CC[C@H]12`, the activity change, negative = inhibition was 0.507% [at 11.4 µM]. On to `COc1ccc2oc(=O)c(C(=O)N3CCCc4ccccc43)cc2c1`, for which the Potency result was “inactive”. With `Cc1ccc(-n2nc(-c3ccco3)cc2C(=O)NCc2cccnc2)cc1`, the Potency entry is “inactive”. As to `Cc1cc(C)n(-c2nc(SCC(=O)N3CCCC3)c3c4c(sc3n2)CCCC4)n1`, the Potency result is “inactive”. As to `COc1ccc(C(=O)N2CCC3(CCCN(C(c4ccccc4)c4ccccc4)C3)CC2)cc1`, the Potency entry was “inactive”.

With `COc1ccc(F)cc1S(=O)(=O)Nc1ccc2c(c1)OCO2`, the Potency result is “inactive”.

Turning to `COc1ccc(-c2nnco2)cc1OC`, the Potency result is “inactive”. Take `CC(C)(C)C(=O)CCN1C(=O)C2(OCCO2)c2ccccc21`: the Potency result is “inactive”. As for `COCc1cc(C)nc(Nc2cc(C)ccc2C)c1C#N`, the Potency entry was “inactive”.

For the compound `C=C1C([C@@]2(C)C(OC(C)=O)CC(=O)O[C@@](C)(COC(C)=O)C2CC(=O)OC)C(OC=O)C(OC(=O)C(O)C(C)CC)[C@]2(C)C(c3ccoc3)CC(=O)C12O` (stereo partly specified), the Potency result is “inactive”. For `O=C(CNS(=O)(=O)c1ccc(Br)s1)NCc1ccc2c(c1)OCO2`, the Potency entry was “inactive”.

Consider `Cc1ccc(-n2ncc3c(N4CCN(c5ccc(F)cc5)CC4)ncnc32)c(C)c1`, for which the Potency entry is “inactive”.
